Legend:
Format in all cases: functional
[1] = molecular target: Solute carrier family 2, facilitated glucose transporter member 1 (Homo sapiens) (UniProt P11166); experiment: ST_JUDE_LEISH: Cytotoxicity at 2uM final concentration against transgenic Leishmania Mexicana promastigotes LmGLUT1 that are glucose transport deficient and complemented with the human glucose transporter GLUT1. Activity is measured by DNA content using SYBR green in vitro
[2] = molecular target: Hexose transporter 1 (Plasmodium falciparum) (UniProt O97467); experiment: ST_JUDE_LEISH: Cytotoxicity at 2uM final concentration against transgenic Leishmania Mexicana promastigotes LmPfHT that are glucose transport deficient and complemented with the Plasmodium falciparum hexose transporter. Activity is measured by DNA content using SYBR green in vitro
[3] = molecular target: Glucose transporter (Leishmania mexicana) (UniProt O61059); experiment: ST_JUDE_LEISH: Cytotoxicity at 2uM final concentration against transgenic Leishmania Mexicana promastigotes LmGT2 that are glucose transport deficient and complemented with the L. Mexicana glucose transporter 2. Activity is measured by DNA content using SYBR green in vitro

Chain of Solute carrier family 2, facilitated glucose transporter member 1 (Homo sapiens) (P11166 whole entry): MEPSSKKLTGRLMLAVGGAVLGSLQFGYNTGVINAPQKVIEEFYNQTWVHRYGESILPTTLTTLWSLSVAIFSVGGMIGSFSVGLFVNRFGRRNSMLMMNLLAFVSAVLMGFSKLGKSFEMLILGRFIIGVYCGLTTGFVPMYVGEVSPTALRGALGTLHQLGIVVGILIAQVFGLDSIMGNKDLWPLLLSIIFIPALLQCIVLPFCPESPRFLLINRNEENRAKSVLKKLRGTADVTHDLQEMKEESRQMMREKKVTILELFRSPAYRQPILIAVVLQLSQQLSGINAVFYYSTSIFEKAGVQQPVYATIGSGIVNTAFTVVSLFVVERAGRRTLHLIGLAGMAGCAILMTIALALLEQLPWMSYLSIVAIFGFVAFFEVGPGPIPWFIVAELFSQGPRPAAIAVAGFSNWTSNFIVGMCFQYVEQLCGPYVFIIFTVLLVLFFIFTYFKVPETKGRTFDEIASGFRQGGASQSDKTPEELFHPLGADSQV

Structure (SMILES)	inhibition [1] [%]	inhibition [2] [%]	inhibition [3] [%]
CC(=O)N(Cc1ccccc1-c1ccc(CNCCc2ccccc2)cc1)C1CCN(Cc2ccccc2)CC1	2.55	2.41	1.25
O=C(NC1CCN(CC2(c3ccc(Cl)cc3)CCC2)CC1)c1cc[nH]n1	1.71	-0.69	-1.02
C[C@@H]1C[C@@H]([C@H](O)CC2CC(=O)NC(=O)C2)C(=O)[C@@H](C)C1	90	90.8	88.7
Cc1c2ccncc2c(C)c2c1[nH]c1ccccc12	17.5	20.9	14.7
Cc1[nH]c2cc(Cl)ccc2c1C1=CCN(CCN2CCOc3c(Br)cccc3C2=O)CC1	5.36	5.27	6.71
CS(=O)(=O)Nc1ccc2[nH]cc(C3CCN(CC4CCC(NC(=O)/C=C/c5ccc(Cl)c(Cl)c5)CC4)CC3)c2c1 (centres undefined)	0.82	6.93	-0.55
COC(=O)c1ccc(CC(C)NCC(O)c2cccc(C(F)(F)F)c2)c(OC)c1 (centres undefined)	6.43	5.12	5.25
COc1ccc2[nH]cc(C3=CCN(Cc4ccccc4)CC3)c2c1	3.41	2.34	2.21
O=C(Cc1cc(=O)oc2cc(O)ccc12)NC1CCC(CN2CCC(c3c[nH]c4ccccc34)CC2)CC1 (centres undefined)	2.39	2.2	2.14
CC(=O)N(Cc1cccc(-c2cccc(CNCc3ccc4c(c3)OCO4)c2)c1)C1CCN(Cc2ccccc2)CC1	6.88	7.09	7.83
O=C(/C=C/c1ccc(Cl)c(Cl)c1)NCC1CCC(N2CCC(c3c[nH]c4ccccc34)CC2)CC1 (centres undefined)	5.53	11.2	0.18
CC[C@H]1CN2CC[C@H]1C[C@H]2[C@H](OC(=O)c1ccccc1)c1cc(C#N)nc2ccc(OC)cc12	1.81	-0.58	0.6
O=C(c1cc(C(=O)NCc2ccc(Cl)cc2)c(=O)n(Cc2ccc(Cl)cc2)c1)c1cc(Cl)ccc1O	-1	-1.29	3.58
CC(=O)N(Cc1ccccc1-c1cccc(CNCCc2ccccc2)c1)C1CCN(Cc2ccccc2)CC1	8.96	7.85	7.27
C[C@@H](CC1CCCCC1)NCc1ccccc1O	4.7	11.1	3.31
O=C(Cc1c(-c2ccccc2)[nH]c2ccccc12)NC1CCC(CN2CCC(c3c[nH]c4ccccc34)CC2)CC1 (centres undefined)	4.32	4	2.03
CC[C@H]1CN2CC[C@@H]1C[C@H]2[C@H](O)c1cc(-c2ccc(Cl)c(Cl)c2)nc2ccc(O)cc12	-0.36	-1.15	-0.47
CC[C@H]1CN2CC[C@@H]1C[C@H]2[C@H](O)c1cc(-c2ccc(F)cc2)nc2ccc(O)cc12	-0.76	0.53	-0.19

Source: ChEMBL document CHEMBL3433997, “St. Jude Leishmania screening dataset” (2016)
